Only a selection was taken, and hits are over-represented in it overall.
LmPK inh = inhibitors of Leishmania mexicana pyruvate kinase; Q27686; purified LmPK, Kinase-Glo ATP luminescence, 1 h; Potency, µM (titrated, usually from 57.5 µM), without a hit: at the highest dose activity change, negative = inhibition, usual class: inhibitors; hit rate 0.37% among 290,000; AID 1721; active = well fitted curve in the direction sought with a large enough effect; inconclusive = small, poorly fitted or top-dose-only effect, or another doubt; inactive = no such curve, though single readings can be large; an effect the other way counts as inactive or inconclusive; also: potency is read from the fitted curve at half-maximal effect; % is scaled to controls: 0 for no effect and ±100 for the full control effect
Target sequence (Q27686 whole entry, looked up): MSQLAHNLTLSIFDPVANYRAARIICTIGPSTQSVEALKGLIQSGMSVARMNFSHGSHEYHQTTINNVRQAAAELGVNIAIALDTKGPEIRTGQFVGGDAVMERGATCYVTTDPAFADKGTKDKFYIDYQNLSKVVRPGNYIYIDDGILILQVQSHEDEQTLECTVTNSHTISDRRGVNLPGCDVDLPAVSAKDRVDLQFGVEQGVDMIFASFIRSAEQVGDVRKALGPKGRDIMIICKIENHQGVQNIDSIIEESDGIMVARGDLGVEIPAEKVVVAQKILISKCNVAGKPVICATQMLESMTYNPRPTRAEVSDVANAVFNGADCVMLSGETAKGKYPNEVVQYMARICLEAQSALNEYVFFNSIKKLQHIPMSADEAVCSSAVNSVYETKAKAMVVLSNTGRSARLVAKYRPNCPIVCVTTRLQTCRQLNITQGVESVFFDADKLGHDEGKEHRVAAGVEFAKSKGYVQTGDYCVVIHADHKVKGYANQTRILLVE
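ATP generated from ADP (0.1 mM) and PEP (0.5 mM) by 0.1 nM LmPK over 1 h at room temperature (pH 7.2 imidazole buffer) was detected by coupled luciferase luminescence. Values were normalized to uninhibited and no-enzyme wells.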
TbPYK inhibitor = T. brucei pyruvate kinase inhibition; Q57TT1; TbPYK enzyme, Kinase-Glo Plus ATP luminescence, 45 min; Potency, µM (doses to about 76.8 µM), for inactives: at the highest dose activity, negative = inhibition, usual class: inhibitors; hit rate 0.12% among 410,000; active = well fitted curve in the direction sought with a large enough effect; inconclusive = small, poorly fitted or top-dose-only effect, or another doubt; inactive = no such curve, though single readings can be large; an effect the other way counts as inactive or inconclusive; also: potency is read from the fitted curve at half-maximal effect; % is scaled to controls: 0 for no effect and ±100 for the full control effect; nearly all actives have a fitted effect of over 50% in size
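Luminescence from Kinase-Glo Plus, added after a 45-minute room-temperature reaction, served as the end-point read-out. The enzyme and substrate were preincubated with compound before ADP (130 uM final) initiated turnover. Concentration-effect curves came from normalized qHTS data.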
Shiga inhibitor = inhibitors of Shiga toxin in Vero cells | Vero cells, Shiga toxin protein synthesis inhibition reporter | inhibition, % at 38.7 µM | hit rate 9.2% among 290,000; in the data active = inhibition mostly above about 28%, no sharp cut-off; inactive = mostly below about 43%; also: 0% is about no effect
Cycloheximide cs = counter-screen for Shiga toxin inhibitors: cycloheximide protein synthesis inhibition | cell reporter, cycloheximide protein synthesis inhibition counterscreen | hit rate 12% among 300,000 | max response, %; in the data active = max response mostly above about 13%, no sharp cut-off; inactive = mostly below about 14%; also: read at 38.3 µM for the half of the compounds with a filed dose; 0% is about no effect
NS1 function inh = inhibitors of influenza NS1 protein function | Potency, µM (series often up to 46.1 µM), for the others: at the highest dose activity, positive = more growth | hit rate 0.4% among 270,000 | AID 2326; also: potency is read from the fitted curve at half-maximal effect; actives are rising curves; nearly all actives have a fitted effect of over 50% in size
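OD600 was taken as the measure of yeast growth restored by compound in an NS1-expressing S. cerevisiae strain. Cells had been washed out of glucose medium and diluted 1:100 into galactose -URA medium, pH 6.0.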
SARS PLP yeast = inhibitors of SARS-CoV papain-like protease in yeast. S. cerevisiae expressing SARS-CoV PLpro, growth rescue. Potency, µM (series often up to 32.9 µM), for inactives: at the top dose activity, positive = growth rescue, hits mostly activators. hit rate 0.19% among 330,000. AID 485353; also: potency is read from the fitted curve at half-maximal effect; 0% is about no effect; nearly all actives have a fitted effect of over 55% in size
* marks the source's active call; other numbers are inactive results; ? = inconclusive; . = no result given; ! = not confirmed by another sample. Unless noted, calls follow the shape of the full dose curve.

SMILES	LmPK inh	TbPYK inhibitor	Shiga inhibitor	Cycloheximide cs	NS1 function inh	SARS PLP yeast
CC(=O)c1ccc(N2Cc3ccccc3C3(CCOCC3)C2=N)cc1	-2%	3%	54	28*	2%	16%
COC1CCN(C(=O)c2cc(COc3cc(C)ccc3C)on2)CC1	.	-10%	.	.	.	.
COC(=O)c1ccc(NC(=O)C2CC3CCC2C3)cc1 (configuration not stated)	.	-6%	.	.	.	.
Cc1ccc(C)c(-c2csc(-c3c(N)c(C(=O)c4ccc5c(c4)OCO5)n4ccccc34)n2)c1	.	-3%	17	13	.	.
COc1ccc(Cl)cc1NC(=O)C1CCN(S(=O)(=O)c2ccc(F)cc2)CC1	.	3%	.	.	.	.
COc1ccc(-c2cc(=O)oc3cc(OCC(C)=O)ccc23)cc1	-4%	-16%	3	-2	-5%	-24%
COC(=O)[C@H](Cc1ccccc1)NC(=O)c1ccc2ccccc2n1	8%	2%	41*	18	-26%	-6%
Cc1ccccc1OCCOC(=O)c1c(-c2ccccc2)noc1C	0%	-2%	-5	1	-34%	-5%
CC(=O)N1CCC(=NNc2nc3ccccc3[nH]2)CC1	-4%	6%	35*	31*	.	-6%
O=c1[nH]c2ccccc2nc1NCc1ccccc1	-9%	3%	13	10	-12%	-1%
COc1ccc(-c2cc3ccc(O)cc3oc2=O)cc1OC	-25%	-4%	68*	32*	-7%	.
Cc1cccc(C)c1NC(=S)/C(=C(\[O-])c1cccs1)[n+]1ccccc1	-1%	1%	-11	-1	16%	-6%
CCNC(=S)N/N=C/c1cn(Cc2ccc(F)cc2)c2ccccc12	4%	1%	-13	0	27%	?
CN1CCN(C2=C(Cl)C(=O)C(c3cnc(N4CCCCC4)s3)=C(Cl)C2=O)CC1	?	1µM*	-4	-2	7%	-115%
Cc1cc(OCc2ccc(C(=O)n3cccn3)o2)ccc1Cl	4%	-7%	65*	30*	-27%	-24%
COC(=O)c1sccc1S(=O)(=O)N(CC(=O)Nc1cc(C)ccc1C)c1ccc(C)c(C)c1	.	2%	.	.	.	.
CCc1nc2c(OCc3ccc(F)cc3)cccn2c1N(C)C(=O)COc1ccccc1	.	6%	.	.	.	.
CSc1ncc(C(=O)Nc2ccc(Cl)cc2)c(C)n1	-4%	-8%	39*	14	-7%	-1%
Cc1cc(N2CCN(c3cccc(C)c3C)CC2)n2cnnc2n1	.	0%	.	.	.	.
CCOC(=O)N1CCN(C(=O)Cn2ncc3ccccc32)CC1	0%	2%	1	-5	-2%	7%
CSc1ccc(CNC(=O)c2sc3ncnc(N(C)C4CCCCC4)c3c2C)cc1	.	-6%	.	.	.	.
O=C(Nc1ccc2c(c1)CCC2)C1COc2ccccc2O1 (configuration not stated)	-3%	6%	40*	58*	-9%	-29%
Cc1cc(-c2n[nH]c(=S)n2/N=C/c2ccc(Br)s2)n[nH]1	-18%	1.1µM*	-5	1	27%	9%
CN1CCC(=O)N([C@H](CO)c2ccccc2)CC1	0%	-5%	15	18*	-13%	1%
COc1ccc(NC(=O)Nc2ccc(OCc3ccccc3)cc2)cn1	8%	5%	-11	-3	5%	-2%
SMILES	LmPK inh	TbPYK inhibitor	Shiga inhibitor	Cycloheximide cs	NS1 function inh	SARS PLP yeast
CCOC(=O)c1sc(Nc2ccc(F)cc2)nc1C	-2%	-6%	80*	28*	.	1%
C/C(=N/NC(=O)c1ccco1)c1ccc(NC(=O)c2ccc(F)cc2)cc1	3%	-8%	58*	90*	-7%	-9%
CCCCN1C(=O)c2[nH]nc(-c3ccccc3O)c2C1c1ccc(OCc2ccccc2)cc1 (configuration not stated)	.	6%	.	.	.	.
CCOC(=O)c1sc(NC(=O)CSc2nccn2C)nc1C	-5%	-2%	112*	35*	-8%	-3%
N#C/C(=C\c1ccncc1)c1nc2ccccc2o1	-5%	-6%	46	29*	-2%	0%
O=C(Nc1ccccc1)C1=C[C@H](c2ccccc2)C[C@H](OCc2ccc(CO)cc2)O1	3%	-4%	53*	32*	-4%	-2%
Cc1cc(Cl)ccc1OCC(=O)Nc1ccccc1NS(=O)(=O)c1cccs1	7%	1%	23	23*	?	-1%
CCc1ccc(NC(=O)CC2C(=O)N(c3ccc(F)cc3)C(=O)N2Cc2ccc(F)cc2)cc1 (configuration not stated)	.	1%	.	.	.	.
CCC(C)NC(=O)Cc1ccc(-c2ccccc2)cc1 (configuration not stated)	1%	-2%	16	23*	8%	-2%
CCOC(=O)c1sc(Nc2ccc(C)cc2C)nc1C	8%	2%	19	18*	-4%	-12%
COc1ccc(/C=N/NS(=O)(=O)c2ccc(C)cc2)cc1OC(=O)c1ccccc1	3%	7%	-2	-1	7%	.
CCCN(CC(=O)Nc1ccccc1C)C(=O)c1ccc(COc2ccccc2)cc1	-7%	-12%	85*	30*	-52%	4%
O=C(CCc1ccccc1)Nc1ccccc1F	?	-5%	74*	30*	-5%	1%
COc1cc(OC)cc(C(=O)Nc2ccc(-c3nc4cc(C(C)C)ccc4o3)cc2)c1	.	1%	.	.	.	.
CC(=O)c1cccc(NC(=O)/C(=C\c2ccco2)NC(=O)c2cccs2)c1	1%	-2%	29*	13*	4%	4%
O=C(NCC1CCCO1)c1cc2ccccc2oc1=O (configuration not stated)	-7%	-5%	96*	37*	0%	1%
O=[N+]([O-])c1ccc(/C=C2\CCC(C3=CCCC3)=C2N2CCOCC2)cc1	-6%	-17%	35	24*	-38%	-64%
Cc1ccc(OCc2cc(C(=O)N3CC4C[C@@H]5CC3C[C@H](C4)C5)no2)cc1C	-2%	7%	135*	35*	5%	?
O=C(NN=C1CCCC1)c1cccc(O)c1	4%	4%	76*	47*	-4%	-1%
O=C(CC(=O)N1CCOCC1)N1CCOCC1	.	-1%	.	.	.	.
Cc1cccc(CN2CCc3c(OCC(=O)N4CCCc5ccccc54)cccc3C2=O)c1	-1%	-11%	28	14*	17%	-14%
CC(C)COc1ccc(C(=O)NCC2OCCc3ccccc32)cc1 (configuration not stated)	.	0%	.	.	.	.
O=C(NNS(=O)(=O)c1ccccc1F)c1ccccc1-n1cccc1	-6%	-12%	13	9	2%	4%
NC(=O)c1sc2nc(-c3ccco3)ccc2c1N	-6%	-16%	110*	37*	-45%	-9%
COc1cccc(-c2nc(CS(=O)(=O)c3ccccc3)no2)c1	1%	3%	91*	51*	-14%	2%
Cc1ccc(N(C)C(=O)c2cnn(-c3ccccc3)c2C)c(C)c1	1%	-9%	.	-1	-5%	-2%
Cc1cccc(C(=O)Nc2ccc(C(=O)N3CCCCC3C)cc2)c1 (configuration not stated)	9%	-9%	30	24*	-35%	0%
COc1ccc(S(=O)(=O)N2CCCCCC2)cc1NC(=O)CN1C(=O)NC(C)(c2ccccc2)C1=O (configuration not stated)	.	0%	.	.	.	2%

Screening data (PubChem BioAssay)
